Results as given in PubChem BioAssay AID1159580 (chemical genetic matrix, 2015).
Several values for one entry are separate records, joined by “and”; a condition that tells them apart may be missing. Equal entries are not always repeated. Screen size: about 5,500 compounds; about 2,000 (36%) were called active. Another 18% or so got no clear call; they are omitted. Cut-off read from the data, not from the text of the source: active = normalized growth mostly below about 0.91 (no sharp cut-off); inconclusive = no clear call, values can overlap the other calls; inactive = mostly above about 0.92. This is one part of the list.

Test: chemical genetic growth profiling, strain panel (AID 1159580);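 note: tested at 20 µM; growth read once vehicle control cultures reached saturation at 30 °C; 1 = growth at the plate median or of vehicle wells; lower values mean less growth of the strain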
Details: S. cerevisiae deletion strains, growth OD

Measured: normalized growth

CN(C)CCN(Cc1ccccc1)c1ccccn1
inactive: locus YAL013W, strain DEP1, stronger effect = lower value 0.988 | locus YAL021C, strain ccr4, stronger effect = lower value 1.01 | locus YAL026C, strain drs2, stronger effect = lower value 1.01 | locus YAL030W, strain snc1, stronger effect = lower value 1.02 | locus YBL061C, strain skt5, stronger effect = lower value 1.01 | locus YBR009C, strain hhf1, stronger effect = lower value 0.963 | locus YBR021W, strain FUR4, stronger effect = lower value 0.99 | locus YBR023C, strain chs3, stronger effect = lower value 1.01 | locus YBR171W, strain sec66, stronger effect = lower value 1.02 | locus YBR229C, strain ROT2, stronger effect = lower value 1.01 | locus YBR231C, strain swc5, stronger effect = lower value 1.02 | locus YBR279W, strain paf1, stronger effect = lower value 1.01 | locus YCL011C, strain gbp2, stronger effect = lower value 1 | locus YCL016C, strain dcc1, stronger effect = lower value 0.997 | locus YCL029C, strain bik1, stronger effect = lower value 0.972 | locus YCL061C, strain MRC1, stronger effect = lower value 1.03 | locus YCL069W, strain vba3, stronger effect = lower value 1.01 | locus YCR088W, strain abp1, stronger effect = lower value 0.997 | locus YDL005C, strain med2, stronger effect = lower value 1.01 | locus YDL035C, strain GPR1, stronger effect = lower value 1.01 | locus YDL040C, strain nat1, stronger effect = lower value 1.02 | locus YDL074C, strain BRE1, stronger effect = lower value 1.02 | locus YDL101C, strain DUN1, stronger effect = lower value 0.987 | locus YDL134C, strain PPH21, stronger effect = lower value 1 | locus YDL185W, strain tfp1, stronger effect = lower value 0.946 | locus YDL192W, strain arf1, stronger effect = lower value 0.98 | locus YDR001C, strain nth1, stronger effect = lower value 1.01 | locus YDR069C, strain doa4, stronger effect = lower value 1.03 | locus YDR101C, strain arx1, stronger effect = lower value 0.988 | locus YDR137W, strain rgp1, stronger effect = lower value 1.01 | locus YDR150W, strain NUM1, stronger effect = lower value 0.981 | locus YDR159W, strain sac3, stronger effect = lower value 0.981 | locus YDR162C, strain NBP2, stronger effect = lower value 0.989 | locus YDR195W, strain ref2 1.02 | locus YDR297W, strain sur2, stronger effect = lower value 1.02 | locus YDR318W, strain mcm21, stronger effect = lower value 1.01 | locus YDR334W, strain swr1, stronger effect = lower value 1.01 | locus YDR335W, strain msn5, stronger effect = lower value 1.02 | locus YDR388W, stronger effect = lower value 1 | locus YDR392W, strain spt3, stronger effect = lower value 0.999 | locus YDR502C, strain sam2, stronger effect = lower value 1.02 | locus YEL003W, strain gim4, stronger effect = lower value 1.02 | locus YEL037C, strain rad23, stronger effect = lower value 1.02 | locus YEL061C, strain CIN8 (second series), stronger effect = lower value 1.02 | locus YEL061C, strain CIN8, stronger effect = lower value 0.992 | locus YER015W, strain faa2, stronger effect = lower value 1.01 | locus YER016W, strain bim1, stronger effect = lower value 0.964 | locus YER110C, stronger effect = lower value 0.973 | locus YER111C, strain swi4, stronger effect = lower value 1.02 | locus YER155C, strain BEM2 (second series), stronger effect = lower value 1.05 | locus YER155C, strain BEM2, stronger effect = lower value 1 | locus YER167W, strain BCK2, stronger effect = lower value 0.996 | locus YFR010W, strain ubp6, stronger effect = lower value 1.03 | locus YGL078C, strain dbp3, stronger effect = lower value 0.991 | locus YGL086W, strain mad1, stronger effect = lower value 0.992 | locus YGL167C, strain pmr1, stronger effect = lower value 1.01 | locus YGL173C, strain kem1, stronger effect = lower value 1.03 | locus YGL227W, strain vid30, stronger effect = lower value 1.01 | locus YGL240W, strain doc1, stronger effect = lower value 1.04 | locus YGL248W, strain PDE1, stronger effect = lower value 1.01 | locus YGL253W, strain hxk2, stronger effect = lower value 1 | locus YGR078C, strain PAC10, stronger effect = lower value 0.988 | locus YGR135W, strain pre9, stronger effect = lower value 1.01 | locus YGR229C, strain SMI1, stronger effect = lower value 1 | locus YGR252W, strain gcn5, stronger effect = lower value 1.14 | locus YHR013C, strain ard1, stronger effect = lower value 0.984 | locus YHR027C, strain rpn1, stronger effect = lower value 1 | locus YHR030C, strain SLT2, stronger effect = lower value 0.968 and 0.97 | locus YHR079C, strain IRE1 (second series), stronger effect = lower value 0.999 | locus YHR079C, strain IRE1, stronger effect = lower value 0.953 | locus YHR094C, strain hxt1, stronger effect = lower value 0.967 | locus YHR129C, strain ARP1, stronger effect = lower value 0.994 | locus YHR142W, strain chs7, stronger effect = lower value 1.01 | locus YHR200W, strain rpn10, stronger effect = lower value 1 | locus YIL066C, strain RNR3, stronger effect = lower value 1 | locus YIL073C, strain SPO22, stronger effect = lower value 0.928 | locus YIL125W, strain kgd1, stronger effect = lower value 0.976 | locus YIR030C, strain dcg1, stronger effect = lower value 0.994 | locus YJL092W, strain hpr5, stronger effect = lower value 1.03 | locus YJL095W, strain BCK1 (second series), stronger effect = lower value 1.01 | locus YJL095W, strain BCK1, stronger effect = lower value 0.96 and 0.975 | locus YJL115W, strain asf1, stronger effect = lower value 1.02 | locus YJL129C, strain trk1, stronger effect = lower value 1.02 | locus YJL134W, strain LCB3, stronger effect = lower value 0.998 | locus YJL154C, strain vps35, stronger effect = lower value 1.01 | locus YJL164C, strain tpk1, stronger effect = lower value 1 | locus YJL166W, strain qcr8, stronger effect = lower value 1.04 | locus YJL168C, strain set2, stronger effect = lower value 0.982 | locus YJL187C, strain SWE1 (second series), stronger effect = lower value 0.985 | locus YJR043C, strain POL32, stronger effect = lower value 1.01 | locus YJR066W, strain TOR1, stronger effect = lower value 0.947
